Measured values from PubChem BioAssay (NCATS).
Inconclusive results are not listed. Activity calls are given as the source filed them. Calls follow the shape of the full dose curve. Bridge positions count the residues as written; N and C are the ends. Square brackets hold non-standard residues; d marks the D form. Peptide text beside a SMILES is read from it. hArg = N=C(N)NCCCC[C@H](N)C(=O)O; Mpa = O=C(O)CCS

Key:
[1] = Primary qHTS for inhibitors of SARS-S pseudo-typed particle cell entry (AID 1479145); also: nearly all actives have a fitted effect of over 45% in size; also: potency is read from the fitted curve at half-maximal effect
[2] = Primary qHTS for Huh7 cytotoxicity: counterscreen for inhibitors of MERS-S pseudotyped particle cell entry (AID 1479147)
[3] = Primary qHTS for inhibitors of MERS-S pseudo-typed particle cell entry (AID 1479149); also: nearly all actives have a fitted effect of over 60% in size; also: potency is read from the fitted curve at half-maximal effect
[4] = Primary qHTS for Vero E6 cytotoxicity: counterscreen for inhibitors of SARS-S pseudo-typed particle cell entry (AID 1479150); also: potency is read from the fitted curve at half-maximal effect
[5] = Confirmatory qHTS for VERO E6 Cytotoxicity Assay: Counterscreen for SARS-CoV-2 CPE Assay (AID 1508605); also: series mostly up to about 20 µM; nearly all actives have a fitted effect of over 60% in size

Measured: Potency

C#CCN(C)Cc1ccccc1
not listed: [5]
inactive: all other assays above

C=CCCCCCCCCC(=O)O
not listed: [5]
inactive: all other assays above

O=C(O)CCNC(=O)c1ccccc1
not listed: [5]
inactive: all other assays above

Cc1cc(=O)oc2cc(O)ccc12
not listed: [5]
inactive: all other assays above

CC(=O)OC[C@H]1O[C@@](COC(C)=O)(O[C@H]2O[C@H](COC(C)=O)[C@@H](OC(C)=O)[C@H](OC(C)=O)[C@H]2OC(C)=O)[C@@H](OC(C)=O)[C@@H]1OC(C)=O
not listed: [5]
inactive: all other assays above

CC(=O)CCC(=O)O
not listed: [5]
inactive: all other assays above

CCCc1nc(C)c2c(=O)[nH]c(-c3cc(S(=O)(=O)N4CCN(CC)CC4)ccc3OCC)nn12
not listed: [5]
inactive: all other assays above

CC(=O)Oc1ccc2c(c1)CC[C@@H]1[C@@H]2CC[C@]2(C)[C@@H](O)CC[C@@H]12
not listed: [5]
inactive: all other assays above

C[C@]12C=CC(=O)C=C1CC[C@H]1[C@@H]3C[C@@H](O)[C@](O)(C(=O)CO)[C@@]3(C)C[C@H](O)[C@@]12F
not listed: [5]
inactive: all other assays above

CCOC(=O)c1c(N)sc2c1CCN(Cc1ccccc1)C2
not listed: [5]
inactive: all other assays above

O=C(O)CCc1nc(-c2ccccc2)c(-c2ccccc2)o1
not listed: [5]
inactive: all other assays above

CCCCN(CCN(CCCC)C(=O)N1CCOCC1)C(=O)N1CCOCC1
not listed: [5]
inactive: all other assays above

COc1cccc(N(C)C(=S)Oc2ccc3c(c2)CCCC3)n1
not listed: [5]
inactive: all other assays above

CCCSS/C(CCO)=C(\C)N(C=O)Cc1cnc(C)nc1N
not listed: [5]
inactive: all other assays above

Oc1c(Cl)cc(Cl)c(Cl)c1Cc1c(O)c(Cl)cc(Cl)c1Cl
inactive: [2]
active: [1] 2.82 µM | [3] 3.55 µM | [4] 5.62 µM

CC(C)(Oc1ccc(CCNC(=O)c2ccc(Cl)cc2)cc1)C(=O)O
not listed: [5]
inactive: all other assays above

C[C@@H]1C[C@H]2[C@@H]3CCC4=CC(=O)C=C[C@]4(C)[C@@]3(F)[C@@H](O)C[C@]2(C)[C@H]1C(=O)CO
not listed: [5]
inactive: all other assays above

O=C1c2cccc(O)c2C(=O)c2c(O)cccc21
not listed: [5]
inactive: all other assays above

O=Cc1ccccc1C=O
not listed: [5]
inactive: all other assays above

C=CCOc1ccccc1OCC(O)CNC(C)C (stereo not drawn)
not listed: [5]
inactive: all other assays above

NC(=O)C1(N2CCCCC2)CCN(CCCC(=O)c2ccc(F)cc2)CC1
not listed: [5]
inactive: all other assays above

O=C(CCCCCCCCC#CI)Oc1ccccc1
not listed: [5]
inactive: all other assays above

CCc1cccc2c3c([nH]c12)C(CC)(CC(=O)O)OCC3 (stereo not drawn)
not listed: [5]
inactive: all other assays above

CCN1CCN(c2cc(-c3ccc(F)cc3)c3c(n2)CCCCCC3)CC1
not listed: [5]
inactive: all other assays above

CC1=C(CC(=O)O)c2cc(F)ccc2/C1=C\c1ccc(S(C)=O)cc1 (stereo not drawn)
not listed: [5]
inactive: all other assays above

NCC1CCC(C(=O)Oc2ccc(CCC(=O)O)cc2)CC1 (stereo not drawn)
not listed: [5]
inactive: all other assays above

COc1nc(C)nc(Cl)c1NC1=NCCN1
not listed: [5]
inactive: all other assays above

CCOc1ccc(NC(C)=O)cc1
not listed: [5]
inactive: all other assays above

C[C@H]1C[C@H]2[C@@H]3CCC4=CC(=O)C=C[C@]4(C)[C@@]3(Cl)[C@@H](O)C[C@]2(C)[C@@]1(O)C(=O)CO
not listed: [5]
inactive: all other assays above

C[C@H]1NCc2cc(-c3ccc4c(=O)c(C(=O)O)cn(C5CC5)c4c3OC(F)F)ccc21
not listed: [5]
inactive: all other assays above

CCC(=O)c1ccc(O)cc1
not listed: [5]
inactive: all other assays above

Cc1ccc(/C=N/n2c(-c3ccccc3)csc2=S)cc1
not listed: [5]
inactive: all other assays above

COc1cc(C(=O)OCCCN2CCCN(CCCOC(=O)c3cc(OC)c(OC)c(OC)c3)CC2)cc(OC)c1OC
active: [1] 11.2 µM
inactive: [2] | [4]

CN(C)C(=O)Oc1cccc([N+](C)(C)C)c1
not listed: [5]
inactive: all other assays above

N=C(N)c1ccc2cc(OC(=O)c3ccc(N=C(N)N)cc3)ccc2c1
inactive: [1] | [2] | [4]

CCN(CCCCOC(=O)c1ccc(OC)c(OC)c1)C(C)Cc1ccc(OC)cc1 (stereo not drawn)
inactive: [2] | [4]
active: [1] 11.2 µM

Cc1cccc(N(C)C(=S)Oc2ccc3ccccc3c2)c1
not listed: [5]
inactive: all other assays above

COCc1c(C(C)C)nc(C(C)C)c(/C=C/[C@@H](O)C[C@@H](O)CC(=O)O)c1-c1ccc(F)cc1
active: [4] 0.708 µM
inactive: [1] | [2] | [3]

CCN(CC)CC(=O)OCC(=O)[C@@]1(O)CC[C@H]2[C@@H]3CCC4=CC(=O)CC[C@]4(C)[C@H]3[C@@H](O)C[C@@]21C
inactive: [1] | [2] | [4]

C[N+]1(CC2COC(c3ccccc3)(C3CCCCC3)O2)CCCCC1 (stereo not drawn)
inactive: [1] | [2] | [4]

CCOC(=O)Cn1cccc1-c1nc(-c2ccc(OC)cc2)c(-c2ccc(OC)cc2)s1
active: [1] 14.1 µM
inactive: [2] | [4]

COc1ccc(-c2cc(C(F)F)nn2-c2ccc(S(N)(=O)=O)cc2)cc1F
inactive: [1] | [2] | [4]

CC(C)[C@@H]1CC[C@@H](C)CC1=O
inactive: [1] | [2] | [4]

Cc1cccc(N(C)C(=S)Oc2ccc3c(c2)CCC3)c1
not listed: [5]
inactive: all other assays above

C[C@H](CCC(=O)O)[C@H]1CC[C@H]2[C@@H]3C(=O)C[C@@H]4CC(=O)CC[C@]4(C)[C@H]3CC(=O)[C@]12C
not listed: [5]
inactive: all other assays above

C[C@]12CCC(=O)C=C1[C@@H]1C[C@@H]1[C@H]1[C@@H]3[C@@H]4C[C@@H]4[C@@]4(CCC(=O)O4)[C@@]3(C)CC[C@@H]12
inactive: [1] | [2] | [4]

COc1ccc2[nH]c(S(=O)Cc3ncc(C)c(OC)c3C)nc2n1 (stereo not drawn)
inactive: [2] | [4]
active: [1] 20 µM

CC(C)(C)c1ccc(C(O)CCCN2CCC(C(O)(c3ccccc3)c3ccccc3)CC2)cc1 (stereo not drawn)
inactive: [1] | [2] | [4]

NC(=O)[C@@H]1CSSCCC(=O)N[C@@H](CCCCN=C(N)N)C(=O)NCC(=O)N[C@@H](CC(=O)O)C(=O)N[C@@H](Cc2c[nH]c3ccccc23)C(=O)N2CCC[C@H]2C(=O)N1 ([Mpa][hArg]GDWPC-NH2; disulfide 1-7)
not listed: [5]
inactive: all other assays above

CCOC(=O)[C@H](CCc1ccccc1)N[C@H]1CCc2ccccc2N(CC(=O)O)C1=O
inactive: all assays above

Cn1c(=O)c2c(ncn2C)n(C)c1=O
inactive: [1] | [2] | [4]
